Assay results as given in article PMC7862700, “An all-to-all approach to the identification of sequence-specific readers for epigenetic DNA modifications on cytosine”.

Assays:
Test in all cases: DAPPL (digital affinity profiling via proximity ligation, sequencing); 10 mM Tris-HCl pH 7.5, 50 mM NaCl, 1 mM DTT, 4% glycerol, room temperature, 30 min; GST-TFs on glutathione beads, 16-mer random dsDNA library, 0.1% formaldehyde crosslink after washing; high values mean tight binding
FLI1 = target: T1, FLI1 (Homo sapiens, UniProt Q01543 1-452); conditions: protein: recombinant; tags: N-terminal GST; dsDNA, one strand shown
T1 sequence: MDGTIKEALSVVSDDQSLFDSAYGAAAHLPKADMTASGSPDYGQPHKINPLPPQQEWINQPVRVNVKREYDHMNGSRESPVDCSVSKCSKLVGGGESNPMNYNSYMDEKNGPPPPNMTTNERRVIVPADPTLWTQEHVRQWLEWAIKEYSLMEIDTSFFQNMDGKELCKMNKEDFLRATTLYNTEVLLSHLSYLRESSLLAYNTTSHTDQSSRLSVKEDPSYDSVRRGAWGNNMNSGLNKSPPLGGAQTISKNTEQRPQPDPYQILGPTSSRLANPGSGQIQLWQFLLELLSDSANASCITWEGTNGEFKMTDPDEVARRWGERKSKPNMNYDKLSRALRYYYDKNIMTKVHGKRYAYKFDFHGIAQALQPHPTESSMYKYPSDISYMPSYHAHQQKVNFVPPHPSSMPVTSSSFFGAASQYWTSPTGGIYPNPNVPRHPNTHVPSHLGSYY
Method in brief: (§1)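 A tag-only sample was pooled with DNA-barcoded human transcription factors that had been expressed in yeast as GST fusions and captured on glutathione beads. The pools were incubated for 30 min at room temperature with 200 nmole of a random double-stranded 16-mer DNA library in Tris/NaCl/DTT/glycerol buffer, then washed, crosslinked with 0.1% formaldehyde, proximity-ligated (BsaI/T4 ligase, 1 h, 37 °C), PCR-amplified and sequenced on an Illumina NextSeq500. Binding signal is each hexamer's read frequency for a factor divided by its frequency for the tag-only sample.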

ELK1 = target: T2, ELK1 (Homo sapiens, UniProt P19419 1-428); conditions: protein: recombinant; tags: N-terminal GST; dsDNA, one strand shown
T2 sequence: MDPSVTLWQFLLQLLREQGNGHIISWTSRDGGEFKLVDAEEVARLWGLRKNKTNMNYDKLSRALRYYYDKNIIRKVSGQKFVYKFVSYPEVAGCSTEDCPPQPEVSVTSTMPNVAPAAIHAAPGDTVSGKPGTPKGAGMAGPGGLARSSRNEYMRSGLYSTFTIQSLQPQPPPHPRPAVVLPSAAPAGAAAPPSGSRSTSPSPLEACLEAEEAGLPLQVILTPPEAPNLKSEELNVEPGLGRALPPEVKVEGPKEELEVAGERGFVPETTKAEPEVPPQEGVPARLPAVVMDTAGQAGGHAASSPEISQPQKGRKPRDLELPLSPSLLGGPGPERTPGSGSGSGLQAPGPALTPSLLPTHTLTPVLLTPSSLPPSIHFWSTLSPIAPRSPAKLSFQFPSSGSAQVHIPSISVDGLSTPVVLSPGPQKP
Method in brief: as §1

GABPA = target: T3, GABPA (Homo sapiens, UniProt Q06546 1-454); conditions: protein: recombinant; tags: N-terminal GST; dsDNA, one strand shown
T3 sequence: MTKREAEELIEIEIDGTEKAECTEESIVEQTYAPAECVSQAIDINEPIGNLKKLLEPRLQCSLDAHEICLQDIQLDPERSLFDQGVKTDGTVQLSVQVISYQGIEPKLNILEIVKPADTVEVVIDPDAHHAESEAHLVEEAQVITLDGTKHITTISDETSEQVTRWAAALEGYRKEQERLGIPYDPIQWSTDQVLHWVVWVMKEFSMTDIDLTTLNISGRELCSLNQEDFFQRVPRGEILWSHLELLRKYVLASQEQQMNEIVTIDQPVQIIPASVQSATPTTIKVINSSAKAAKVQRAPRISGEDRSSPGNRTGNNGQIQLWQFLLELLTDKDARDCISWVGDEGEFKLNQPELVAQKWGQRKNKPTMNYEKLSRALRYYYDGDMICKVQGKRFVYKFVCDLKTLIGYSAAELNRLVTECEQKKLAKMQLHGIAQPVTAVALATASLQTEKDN
Method in brief: as §1

ERG = target: T4, ERG (Homo sapiens, UniProt P11308 1-479); conditions: protein: recombinant; tags: N-terminal GST; dsDNA, one strand shown
T4 sequence: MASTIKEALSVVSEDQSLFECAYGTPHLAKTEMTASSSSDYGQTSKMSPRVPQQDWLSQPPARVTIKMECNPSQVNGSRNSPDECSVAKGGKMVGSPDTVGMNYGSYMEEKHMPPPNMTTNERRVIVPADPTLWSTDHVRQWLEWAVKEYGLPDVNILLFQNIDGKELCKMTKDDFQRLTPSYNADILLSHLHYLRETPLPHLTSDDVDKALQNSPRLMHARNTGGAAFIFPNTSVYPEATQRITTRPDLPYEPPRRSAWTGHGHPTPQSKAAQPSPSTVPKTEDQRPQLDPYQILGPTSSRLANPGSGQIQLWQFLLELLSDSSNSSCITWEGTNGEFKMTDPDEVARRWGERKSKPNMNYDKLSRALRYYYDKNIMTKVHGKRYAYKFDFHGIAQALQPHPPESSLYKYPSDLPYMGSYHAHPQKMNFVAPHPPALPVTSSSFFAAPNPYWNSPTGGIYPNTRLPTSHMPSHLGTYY
Method in brief: as §1

ELF1 = ELF1 (Homo sapiens, UniProt P32519 1-619); conditions: protein: recombinant; tags: N-terminal GST; dsDNA, one strand shown
Chain of ELF1 (P32519 whole entry): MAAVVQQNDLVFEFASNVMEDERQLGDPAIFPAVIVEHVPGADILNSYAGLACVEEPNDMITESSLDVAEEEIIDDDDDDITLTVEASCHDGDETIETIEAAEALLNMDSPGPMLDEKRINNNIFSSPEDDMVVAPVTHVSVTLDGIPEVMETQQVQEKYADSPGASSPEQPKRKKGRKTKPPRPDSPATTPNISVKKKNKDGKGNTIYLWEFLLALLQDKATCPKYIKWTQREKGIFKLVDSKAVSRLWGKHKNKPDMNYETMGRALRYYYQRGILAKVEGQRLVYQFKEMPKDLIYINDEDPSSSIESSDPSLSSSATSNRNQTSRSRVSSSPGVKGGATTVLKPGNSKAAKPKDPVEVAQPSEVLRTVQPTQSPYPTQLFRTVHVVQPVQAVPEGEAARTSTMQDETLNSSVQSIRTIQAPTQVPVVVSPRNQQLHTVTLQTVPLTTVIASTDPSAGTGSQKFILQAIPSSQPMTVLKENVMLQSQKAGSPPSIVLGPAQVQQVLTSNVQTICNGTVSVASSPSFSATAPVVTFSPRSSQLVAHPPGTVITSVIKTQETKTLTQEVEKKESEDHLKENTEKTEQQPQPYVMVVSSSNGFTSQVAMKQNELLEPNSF
Method in brief: as §1

EHF = target: T5, EHF (Homo sapiens, UniProt Q9NZC4 1-300); conditions: protein: recombinant; tags: N-terminal GST; dsDNA, one strand shown
T5 sequence: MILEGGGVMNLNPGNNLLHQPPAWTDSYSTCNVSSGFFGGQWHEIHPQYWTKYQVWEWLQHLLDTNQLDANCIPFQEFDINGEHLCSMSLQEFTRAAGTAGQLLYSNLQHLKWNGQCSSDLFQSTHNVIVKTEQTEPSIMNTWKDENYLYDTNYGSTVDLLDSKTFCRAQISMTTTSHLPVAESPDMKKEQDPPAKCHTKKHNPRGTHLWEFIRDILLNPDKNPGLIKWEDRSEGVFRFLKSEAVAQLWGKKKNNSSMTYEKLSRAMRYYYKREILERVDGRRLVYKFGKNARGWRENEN
Method in brief: as §1

SPIB = SPIB (Homo sapiens, UniProt Q01892 1-262); conditions: protein: recombinant; tags: N-terminal GST; dsDNA, one strand shown
Chain of SPIB (Q01892 whole entry): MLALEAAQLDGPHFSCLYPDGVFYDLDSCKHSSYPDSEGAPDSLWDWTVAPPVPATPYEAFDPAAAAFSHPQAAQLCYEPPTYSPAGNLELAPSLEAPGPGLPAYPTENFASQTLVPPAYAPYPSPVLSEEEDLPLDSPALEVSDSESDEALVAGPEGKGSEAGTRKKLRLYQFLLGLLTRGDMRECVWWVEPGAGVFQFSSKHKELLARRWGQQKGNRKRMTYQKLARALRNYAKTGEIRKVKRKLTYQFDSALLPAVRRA
Method in brief: as §1

ELK3 = target: T6, ELK3 (Homo sapiens, UniProt P41970 1-407); conditions: protein: recombinant; tags: N-terminal GST; dsDNA, one strand shown
T6 sequence: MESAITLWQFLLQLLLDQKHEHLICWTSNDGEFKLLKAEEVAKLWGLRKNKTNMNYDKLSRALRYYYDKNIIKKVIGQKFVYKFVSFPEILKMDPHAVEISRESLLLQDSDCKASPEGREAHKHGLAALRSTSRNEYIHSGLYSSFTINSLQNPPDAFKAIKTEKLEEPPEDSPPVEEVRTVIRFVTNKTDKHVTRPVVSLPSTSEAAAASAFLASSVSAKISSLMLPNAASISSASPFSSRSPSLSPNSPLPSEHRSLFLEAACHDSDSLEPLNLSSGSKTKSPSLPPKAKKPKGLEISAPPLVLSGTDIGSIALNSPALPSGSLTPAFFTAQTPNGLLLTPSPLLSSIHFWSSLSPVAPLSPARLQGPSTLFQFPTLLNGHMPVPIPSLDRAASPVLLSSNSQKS
Method in brief: as §1

FEV = target: T7, FEV (Homo sapiens, UniProt Q99581 1-238); conditions: protein: recombinant; tags: N-terminal GST; dsDNA, one strand shown
T7 sequence: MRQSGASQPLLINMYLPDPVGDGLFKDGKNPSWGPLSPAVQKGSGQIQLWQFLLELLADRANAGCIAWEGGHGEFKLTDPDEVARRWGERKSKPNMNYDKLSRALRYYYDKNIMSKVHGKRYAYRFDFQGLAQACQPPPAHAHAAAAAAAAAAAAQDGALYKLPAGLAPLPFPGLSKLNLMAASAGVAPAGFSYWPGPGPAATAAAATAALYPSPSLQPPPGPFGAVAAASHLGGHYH
Method in brief: as §1

ETV5 = ETV5 (Homo sapiens, UniProt P41161 1-510); conditions: protein: recombinant; tags: N-terminal GST; dsDNA, one strand shown
Chain of ETV5 (P41161 whole entry): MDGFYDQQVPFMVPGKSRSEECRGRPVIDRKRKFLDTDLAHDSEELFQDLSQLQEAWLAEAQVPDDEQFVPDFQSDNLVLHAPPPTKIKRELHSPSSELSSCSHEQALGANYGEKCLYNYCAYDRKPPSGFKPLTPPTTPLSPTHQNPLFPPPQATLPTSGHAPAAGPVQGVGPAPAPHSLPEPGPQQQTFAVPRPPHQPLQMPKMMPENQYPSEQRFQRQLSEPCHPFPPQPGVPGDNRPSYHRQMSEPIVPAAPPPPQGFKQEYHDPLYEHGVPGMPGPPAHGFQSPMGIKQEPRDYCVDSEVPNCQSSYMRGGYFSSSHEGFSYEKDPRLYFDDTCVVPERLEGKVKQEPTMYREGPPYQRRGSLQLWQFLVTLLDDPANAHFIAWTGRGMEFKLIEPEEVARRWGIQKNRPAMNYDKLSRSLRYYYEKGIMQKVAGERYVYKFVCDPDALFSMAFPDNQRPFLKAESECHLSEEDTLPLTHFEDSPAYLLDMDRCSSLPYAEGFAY
Method in brief: as §1

HSF1 = HSF1 (Homo sapiens, UniProt Q00613 1-529); conditions: protein: recombinant; tags: N-terminal GST; chain copies: 3; dsDNA, one strand shown
Chain of HSF1 (Q00613 whole entry): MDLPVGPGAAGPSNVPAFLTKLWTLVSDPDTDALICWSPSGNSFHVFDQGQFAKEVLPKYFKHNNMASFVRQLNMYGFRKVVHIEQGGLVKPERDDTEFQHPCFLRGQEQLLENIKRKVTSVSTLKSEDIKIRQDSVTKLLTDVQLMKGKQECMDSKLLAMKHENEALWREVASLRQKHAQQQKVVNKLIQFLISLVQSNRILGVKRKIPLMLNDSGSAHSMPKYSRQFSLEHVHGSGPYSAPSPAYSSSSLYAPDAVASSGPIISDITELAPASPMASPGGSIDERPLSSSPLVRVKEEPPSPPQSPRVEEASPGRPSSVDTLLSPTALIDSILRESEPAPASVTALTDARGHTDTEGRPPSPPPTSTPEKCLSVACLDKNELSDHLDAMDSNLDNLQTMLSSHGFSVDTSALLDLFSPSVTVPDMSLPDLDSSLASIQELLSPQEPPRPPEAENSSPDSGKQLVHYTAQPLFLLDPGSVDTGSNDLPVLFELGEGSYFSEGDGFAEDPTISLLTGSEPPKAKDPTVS
Method in brief: as §1

ELF4 = ELF4 (Homo sapiens, UniProt Q99607 1-663); conditions: protein: recombinant; tags: N-terminal GST; dsDNA, one strand shown
Chain of ELF4 (Q99607 whole entry): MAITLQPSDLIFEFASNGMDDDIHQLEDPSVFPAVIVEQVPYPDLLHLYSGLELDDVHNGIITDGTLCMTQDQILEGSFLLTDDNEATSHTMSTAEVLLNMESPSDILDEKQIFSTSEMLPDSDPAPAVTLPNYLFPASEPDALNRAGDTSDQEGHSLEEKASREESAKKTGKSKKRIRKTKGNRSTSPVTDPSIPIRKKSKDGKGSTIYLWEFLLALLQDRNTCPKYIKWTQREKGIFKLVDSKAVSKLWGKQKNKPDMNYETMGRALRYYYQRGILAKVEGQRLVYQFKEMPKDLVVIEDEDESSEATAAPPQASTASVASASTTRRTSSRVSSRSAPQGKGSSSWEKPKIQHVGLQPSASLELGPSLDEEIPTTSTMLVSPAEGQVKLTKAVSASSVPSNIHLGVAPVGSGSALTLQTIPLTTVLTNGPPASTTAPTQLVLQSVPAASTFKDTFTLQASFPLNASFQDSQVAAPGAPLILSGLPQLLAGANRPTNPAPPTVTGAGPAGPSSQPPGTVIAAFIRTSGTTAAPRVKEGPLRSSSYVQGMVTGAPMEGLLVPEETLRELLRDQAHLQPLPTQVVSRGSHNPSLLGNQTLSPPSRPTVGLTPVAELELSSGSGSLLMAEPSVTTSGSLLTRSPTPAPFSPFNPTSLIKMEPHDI
Method in brief: as §1

ELK4 = target: T8, ELK4 (Homo sapiens, UniProt P28324-2 1-405); conditions: protein: recombinant; tags: N-terminal GST; dsDNA, one strand shown
T8 sequence: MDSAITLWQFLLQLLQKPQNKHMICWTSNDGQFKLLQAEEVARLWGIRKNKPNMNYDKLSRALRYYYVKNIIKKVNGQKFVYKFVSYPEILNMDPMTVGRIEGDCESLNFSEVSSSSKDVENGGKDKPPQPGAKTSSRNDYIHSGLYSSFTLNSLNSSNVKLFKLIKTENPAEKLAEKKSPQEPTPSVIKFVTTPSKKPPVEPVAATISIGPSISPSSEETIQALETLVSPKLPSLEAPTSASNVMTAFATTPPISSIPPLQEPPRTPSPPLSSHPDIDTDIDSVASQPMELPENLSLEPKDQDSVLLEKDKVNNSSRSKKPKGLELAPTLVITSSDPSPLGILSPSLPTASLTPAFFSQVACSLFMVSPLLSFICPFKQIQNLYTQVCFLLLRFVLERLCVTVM
Method in brief: as §1

ETV2 = target: T9, ETV2 (Homo sapiens, UniProt O00321 1-342); conditions: protein: recombinant; tags: N-terminal GST; dsDNA, one strand shown
T9 sequence: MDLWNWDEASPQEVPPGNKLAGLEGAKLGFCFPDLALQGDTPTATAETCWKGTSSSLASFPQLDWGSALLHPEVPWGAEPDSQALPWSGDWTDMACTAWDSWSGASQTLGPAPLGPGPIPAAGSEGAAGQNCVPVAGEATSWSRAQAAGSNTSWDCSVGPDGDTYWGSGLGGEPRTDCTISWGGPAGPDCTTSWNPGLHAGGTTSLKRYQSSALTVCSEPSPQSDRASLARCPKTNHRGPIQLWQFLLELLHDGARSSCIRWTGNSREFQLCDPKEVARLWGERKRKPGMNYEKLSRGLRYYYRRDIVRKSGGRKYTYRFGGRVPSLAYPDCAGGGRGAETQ
Method in brief: as §1

ELF3 = target: T10, ELF3 (Homo sapiens, UniProt P78545 1-371); conditions: protein: recombinant; tags: N-terminal GST; dsDNA, one strand shown
T10 sequence: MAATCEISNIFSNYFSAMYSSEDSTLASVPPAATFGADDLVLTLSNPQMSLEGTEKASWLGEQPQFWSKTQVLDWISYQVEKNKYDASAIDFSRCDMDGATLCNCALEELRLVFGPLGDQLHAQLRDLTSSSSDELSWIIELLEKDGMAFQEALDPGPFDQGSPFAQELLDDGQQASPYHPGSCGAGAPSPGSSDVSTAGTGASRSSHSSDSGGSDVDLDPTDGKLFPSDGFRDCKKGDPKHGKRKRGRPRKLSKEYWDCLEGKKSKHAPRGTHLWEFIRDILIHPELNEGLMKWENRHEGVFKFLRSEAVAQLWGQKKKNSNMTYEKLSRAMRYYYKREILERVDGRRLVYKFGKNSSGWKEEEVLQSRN
Method in brief: as §1

CRX = CRX (Homo sapiens, UniProt O43186 1-299); conditions: protein: recombinant; tags: N-terminal GST; dsDNA, one strand shown
Chain of CRX (O43186 whole entry): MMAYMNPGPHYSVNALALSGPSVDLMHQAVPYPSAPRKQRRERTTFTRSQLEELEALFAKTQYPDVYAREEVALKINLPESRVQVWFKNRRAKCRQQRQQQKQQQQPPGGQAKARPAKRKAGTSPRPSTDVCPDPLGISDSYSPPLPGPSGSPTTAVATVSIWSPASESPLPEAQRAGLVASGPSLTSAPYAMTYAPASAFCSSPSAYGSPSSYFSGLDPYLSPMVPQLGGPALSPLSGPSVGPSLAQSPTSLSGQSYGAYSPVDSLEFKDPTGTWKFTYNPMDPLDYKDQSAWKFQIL
Method in brief: as §1

ETV1 = ETV1 (Homo sapiens, UniProt P50549 1-477); conditions: protein: recombinant; tags: N-terminal GST; dsDNA, one strand shown
Chain of ETV1 (P50549 whole entry): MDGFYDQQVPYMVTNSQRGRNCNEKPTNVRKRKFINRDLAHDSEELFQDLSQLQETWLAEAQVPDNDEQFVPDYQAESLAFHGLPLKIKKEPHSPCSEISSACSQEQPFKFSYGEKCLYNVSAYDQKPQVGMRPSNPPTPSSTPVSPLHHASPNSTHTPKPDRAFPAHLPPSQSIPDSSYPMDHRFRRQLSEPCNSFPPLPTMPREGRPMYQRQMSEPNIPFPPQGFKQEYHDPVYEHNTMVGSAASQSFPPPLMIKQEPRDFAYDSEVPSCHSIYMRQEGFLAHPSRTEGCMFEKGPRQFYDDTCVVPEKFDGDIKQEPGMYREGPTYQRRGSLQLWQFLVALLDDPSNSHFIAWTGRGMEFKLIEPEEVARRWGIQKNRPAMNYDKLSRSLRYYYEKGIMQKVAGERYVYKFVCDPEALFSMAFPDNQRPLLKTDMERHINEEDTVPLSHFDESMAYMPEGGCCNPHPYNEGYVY
Method in brief: as §1

AATCCA
binding signal (FLI1): 1.09 fold enrichment (6-mer frequency, TF over GST control) | binding signal (ELK1): 1.07 fold enrichment (6-mer frequency, TF over GST control) | binding signal (GABPA): 1.09 fold enrichment (6-mer frequency, TF over GST control) | binding signal (ERG): 1.1 fold enrichment (6-mer frequency, TF over GST control) | binding signal (ELF1): 1.09 fold enrichment (6-mer frequency, TF over GST control) | binding signal (EHF): 1.07 fold enrichment (6-mer frequency, TF over GST control) | binding signal (SPIB): 1.12 fold enrichment (6-mer frequency, TF over GST control) | binding signal (ELK3): 1.07 fold enrichment (6-mer frequency, TF over GST control) | binding signal (FEV): 1.11 fold enrichment (6-mer frequency, TF over GST control) | binding signal (ETV5): 1.07 fold enrichment (6-mer frequency, TF over GST control) | binding signal (HSF1): 1.78 fold enrichment (6-mer frequency, TF over GST control) | binding signal (ELF4): 1.12 fold enrichment (6-mer frequency, TF over GST control) | binding signal (ELK4): 1.18 fold enrichment (6-mer frequency, TF over GST control) | binding signal (ETV2): 1.03 fold enrichment (6-mer frequency, TF over GST control) | binding signal (ELF3): 1.1 fold enrichment (6-mer frequency, TF over GST control) | binding signal (CRX): 2.33 fold enrichment (6-mer frequency, TF over GST control) | binding signal (ETV1): 1.12 fold enrichment (6-mer frequency, TF over GST control)
